Experiment in all cases: NCI-60 one-dose screen, 48 h (100 = growth as untreated, 0 = no growth, -100 = all killed)
What all share (details): 10 µM unless noted

The test system of test [1] is DU-145 prostate.
Test [2] concerns K-562 leukemia.
Test [3] concerns MDA-MB-231 breast.
Test [4] has as its system RXF 393 renal.
Test [5] relates to SF-268 CNS.
The test system of test [6] is SF-295 CNS.
Test [7] deals with SF-539 CNS.
In test [8] the test system is UACC-257 melanoma.
The test system of test [9] is M14 melanoma.
Test [10] deals with HCT-15 colon.
Test [11] concerns HT29 colon.
Test [12] concerns SNB-75 CNS.
Test [13] has as its system SNB-19 CNS.
Test [14] has as its system U251 CNS.
In test [15] the test system is PC-3 prostate.
Test [16] concerns UACC-62 melanoma.
Test [17] deals with LOX IMVI melanoma.
The subject of test [18] is SK-MEL-28 melanoma.
Test [19] deals with MALME-3M melanoma.
In test [20] the test system is SK-MEL-5 melanoma.

Compounds without any hit were thinned out: in the full panel of roughly 83,000, 20% have a hit.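 Growth was measured after 48 h exposure to one concentration of compound in 96-well plates. Values under 10 count as active.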 A number with no mark means an inactive call. Active and inactive are the calls of the source.

For the compound `COc1c(Cl)ccc2c(-c3nc4cc(Cl)c(F)cc4s3)cc(=O)oc12`, the growth in test [1] is 97.1%; in test [2], 64.9%; in test [3], 65%; in test [4], 92.3%; in test [5], 29.5%; in test [6], 97.7%. Further, the growth is 90% in test [7]; 91.6% in test [8]; 95.5% in test [9]; 82% in [10]; 5.31% (active) in test [11]; 69.3% in [12]. The growth in test [13] is 96%; in test [14], 99.1%; in test [15], 84.3%; in test [16], 91.7%; in [17], -80.2% (active); in test [18] it was 111%.

As for `CCSc1nnc2c3cc(Br)ccc3n(C)c2n1`, the growth in test [1] is 119%; in test [2] it was 118%; in test [3], 93.3%; in [4], 116%; in [5] it was 107%; in [6] it was 93.7%. The growth in [7] is 106%; in test [8], 105%; in test [9], 98.4%; in test [10], 96.7%; in test [11], 104%; in [12] it was 92.6%. The growth is 109% in test [13]; 101% in [14]; 81% in test [15]; 103% in [16]; 96% in test [17]; 123% in test [18].

With `Cn1c2ccc(Cl)cc2c2nn(C(=O)c3ccccc3)c(=O)nc21`, the growth in test [1] is 114%; in [2] it was 110%; in [3], 106%; in test [4], 98.9%; in [5] it was 104%; in test [7], 99.9%. The growth in test [8] was 128%; in [9], 98.9%; in test [10] it was 96.7%; in test [11], 108%; in test [12], 88.3%; in test [13], 105%. Also, the growth in test [14] was 103%; in test [15] it was 93.2%; in test [16], 107%; in test [17], 98.1%; in test [18] it was 125%.

Take `CCCCC/C=C\C/C=C/CCCCCCCCNC(=O)Nc1ccc([N+](=O)[O-])cc1`: the growth in test [1] is 47.3%; in [19], 82.9%; in [3], 77.8%; in test [4] it was 113%; in [5] it was 42.5%; in [6], 56.4%. For the same compound, the growth in test [7] was 107%; in [8] it was 98.9%; in test [9], 77.9%; in test [10], 78%; in test [11] it was 60.7%; in test [12], 103%. Besides, the growth in [13] was 89.6%; in test [14], 51.3%; in test [15], 16.3%; in test [20], 103%; in test [16], 68.4%; in [17], 17.4%. Besides, in [18], the growth is 106%.

On to `CC(=O)OC[C@H](O)[C@@]1(O)CC[C@H]2[C@@H]3CCC4=CC(=O)CC[C@]4(C)[C@H]3[C@@H](O)C[C@@]21C`, for which the growth in test [1] is 93.7%; in test [2], 89.5%; in [19] it was 95.8%; in test [4] it was 134%; in test [5] it was 97.1%; in test [6] it was 111%. For the same compound, the growth in test [7] is 100%; in [8], 110%; in test [9] it was 104%; in test [10], 105%; in test [11], 101%; in [12], 117%. Moreover, the growth was 109% in test [13]; 111% in test [14]; 95.4% in [15]; 104% in test [16]; 103% in test [17]; 114% in [18].

Turning to `Cn1c2ccccc2c2nn(C(=O)c3ccccc3)c(=O)nc21`, the growth is 118% in [1]; 112% in test [2]; 120% in test [3]; 101% in test [4]; 111% in test [5]; 98.2% in test [6]. Besides, the growth in [7] was 106%; in test [8], 118%; in test [9] it was 104%; in test [10], 101%; in [11], 105%; in test [12], 105%. Moreover, the growth in [13] is 99%; in [15], 92.4%; in [16], 105%; in test [17], 99.3%.

Take `CCCCNNC(=O)c1ccc(Br)cc1`: the growth in test [1] is 50.9%; in [2], 29.9%; in test [3], 76.1%; in test [4] it was 69.5%; in test [5] it was 56.4%; in test [6], 38.4%. Also, the growth is 61.4% in test [7]; 16.3% in [8]; 42% in test [9]; 78.6% in [10]; 36.9% in test [11]; 61.1% in test [12]. The growth in test [13] is 76.6%; in test [14], 61.9%; in test [15], 61.4%; in test [16], 40.9%; in test [17], 62.1%; in test [18], 53.2%.

For `COc1ccc(OC2=C(C#N)C(=N)N3c4ccccc4Sc4ccccc4C3N2)cc1` (stereo unspecified), the growth in test [1] is 99.7%; in test [2], 148%; in [3], 60.8%; in [4], 78%; in test [5], 89.2%; in [7], 91.5%. The growth in test [8] is 115%; in test [9], 105%; in test [10], 105%; in test [11], 119%; in test [13] it was 97.8%; in [14] it was 105%. Further, the growth was 88.9% in [15], 69.6% in test [16] and 76.4% in test [18].

Consider `NC(=O)c1cc(Cl)ccc1NC(=O)COc1ccccc1`, for which the growth in test [1] is 60.4%; in test [2] it was 18.1%; in test [3] it was 77.4%; in test [4], 55%; in test [5] it was 66.2%; in test [7] it was 18.2%. Also, the growth in test [8] was 84.4%; in test [9] it was 28.2%; in test [10], 33.3%; in test [11] it was 17.6%; in test [12], 36.5%; in test [13] it was 64.7%. The growth was 39.7% in test [14]; 47.3% in [15]; 56.7% in [16]; 59.4% in test [17]; 69.3% in test [18].
